# PubChem BioAssay AID1851 (National Center for Advancing Translational Sciences (NCATS), 2009)
# Among all 16,000 compounds or so, about 2,600 (16%) were called active. About 20% were inconclusive and are not listed. Calls come from the whole dose curve; as a rule, active = well fitted curve in the direction sought with a large enough effect; inconclusive = small, poorly fitted or top-dose-only effect, or effect the other way; inactive = no such curve, though single readings can be large or run the other way. The full list was thinned out, with actives kept by preference.
# Target: Cytochrome P450 2D6 (Homo sapiens) (UniProt P10635)
# Sequence (P10635 whole entry, looked up): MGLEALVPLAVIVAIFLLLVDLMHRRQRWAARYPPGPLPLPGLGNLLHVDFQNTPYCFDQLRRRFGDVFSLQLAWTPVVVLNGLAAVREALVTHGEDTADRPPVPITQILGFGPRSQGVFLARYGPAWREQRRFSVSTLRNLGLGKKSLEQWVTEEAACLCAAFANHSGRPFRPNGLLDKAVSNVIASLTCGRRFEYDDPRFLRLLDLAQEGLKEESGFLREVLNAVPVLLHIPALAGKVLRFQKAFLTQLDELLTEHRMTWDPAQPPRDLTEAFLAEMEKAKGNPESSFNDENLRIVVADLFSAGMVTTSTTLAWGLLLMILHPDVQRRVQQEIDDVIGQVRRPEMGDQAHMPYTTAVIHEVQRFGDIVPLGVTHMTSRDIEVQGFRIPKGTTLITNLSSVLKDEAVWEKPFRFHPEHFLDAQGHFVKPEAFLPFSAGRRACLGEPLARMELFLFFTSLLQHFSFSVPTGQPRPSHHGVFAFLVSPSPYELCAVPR
# Assay: Cytochrome panel assay with activity outcomes
# Details: recombinant CYP, pro-luciferin dealkylation, luminescence, p450-cyp2d6; series mostly up to 57.1 µM; activity, negative = inhibition: at the top concentration
# % is set by controls: 0 for no effect and ±100 for the full control effect.
Compound,"activity, negative = inhibition",AC50
O=C1NCN(c2ccccc2)C12CCN(CCCOc1ccc(F)cc1)CC2,,0.158 µM (active)
COc1cc(-c2ccc(=O)[nH]n2)ccc1OC(F)F,-0.446% [at 25.6 µM] (inactive),
CCN(CC)C(=O)N[C@H]1C[C@H]2c3cccc4[nH]cc(c34)C[C@@H]2N(C)C1,,0.0398 µM (active)
CN(C)C(=O)Oc1cc(OC(=O)N(C)C)cc([C@@H](O)CNC(C)(C)C)c1,,7.94 µM (active)
O[C@@H]1[C@H](O)[C@H]2[C@@H](O)CCN2C[C@@H]1O,10.3% (inactive),
CCC1(C)CC(=O)NC(=O)C1,3.83% [at 25.6 µM] (inactive),
O=C(Oc1ccccc1)N1CCC2(CCN(Cc3nccs3)CC2)CC1,3.3% (inactive),
CCN1C[C@]2(COC(=O)c3ccccc3N3C(=O)C[C@H](C)C3=O)CC[C@H](OC)[C@@]34[C@@H]5C[C@H]6[C@H](OC)[C@H]5[C@](O)(C[C@@H]6OC)[C@@](O)([C@@H](OC)[C@@H]23)[C@@H]14,-20.1% (inactive),
COc1ccc2[nH]c3c(c2c1)CCN=C3C,,0.631 µM (active)
CCN(CC)CC#CCOC(=O)[C@@](O)(c1ccccc1)C1CCCCC1,,10 µM (active)
CC(=O)NCCc1c[nH]c2ccccc12,1.29% (inactive),
N#CCCN,1.7% (inactive),
CCCCc1nc2ccccc2c(=O)n1-c1ccccc1[N+](=O)[O-],-22.1% (inactive),
C=C1[C@@H]2C[C@@]3([C@H]1O)[C@H]1C[C@@H]4[C@@]5(C)CC[C@H](O)[C@]4([C@H]1N(CC)C5)[C@H]3C[C@H]2O,-0.649% [at 25.6 µM] (inactive),
CN1C[C@H](C(=O)N[C@@]2(C)O[C@@]3(O)[C@H]4CCCN4C(=O)[C@@H](Cc4ccccc4)N3C2=O)C=C2c3cccc4[nH]cc(c34)C[C@@H]21,-1.39% [at 11.4 µM] (inactive),
[N-]=[N+]=CC(=O)CC[C@H](N)C(=O)O,-11.2% [at 11.4 µM] (inactive),
CC[C@@H]1CN2CCc3cc(OC)c(OC)cc3[C@H]2C[C@@H]1C[C@@H]1NCCc2cc(OC)c(OC)cc21,3.48% (inactive),
C=C1C(O)(c2ccccc2)C2CC[N+]1(C)CC2 (stereo unspecified),-29.7% (inactive),
O=[As](O)(O)c1ccc(N=Nc2ccc(O)cc2)cc1,2.25% [at 11.4 µM] (inactive),
NC(=O)c1ccc(-c2nc(-c3ccc4c(c3)OCO4)c(-c3ccccn3)[nH]2)cc1,,12.6 µM (active)
CCCCCCCC/C=C\CCCCCCCC(N)=O,12.7% (inactive),
Fc1ccc(CCNCc2cccc(Cl)c2)cc1,,0.794 µM (active)
CCN1C[C@@]2(COC)[C@H]3[C@@H](OC)[C@H]4C1[C@@]3([C@H](OC)C[C@@H]2O)[C@H]1C[C@@]2(O)[C@@H](OC(=O)c3ccccc3)[C@@H]1[C@@]4(OC(C)=O)[C@H](O)[C@@H]2OC,-3.27% [at 25.6 µM] (inactive),

Compound,"activity, negative = inhibition",AC50
CC[C@@H]1[C@@H]2C[C@H]3[C@H]4N(C)c5ccccc5[C@@]45C[C@@H]([C@@H]2[C@@H]5O)N3[C@H]1O,,3.98 µM (active)
CC(C)C(=O)CP(=O)(O)O,-4.98% [at 11.4 µM] (inactive),
CCC12C=CCN3CCC4(c5cc(Br)c(OC)cc5N(C)C4C(O)(C(=O)OC)C1OC(C)=O)C32 (stereo unspecified),,2.51 µM (active)
CN1C(=O)C(C2c3ccccc3C(=O)N2Cc2ccc([N+](=O)[O-])cc2)C(=O)N(C)C1=O (stereo unspecified),-17.5% (inactive),
COc1ccc(C(=O)NC2CC3CCCC(C2)N3CC(C)C)cc1OC (stereo unspecified),,4.47 µM (active)
Cc1ccc(S(=O)(=O)NCC2CCC(C(=O)N3CCC4(CC3)OCCO4)CC2)cc1 (stereo unspecified),5.05% (inactive),
O=C(O)[C@@H]1C[C@H]1[C@@H](NP(=O)(c1ccccc1)c1ccccc1)c1ccccc1,-3.03% (inactive),
CN1C2C=C3C(C#N)=C(N)C(C#N)(C#N)[C@H](c4c(F)cccc4F)[C@H]3C1CC2 (stereo partly specified),-27.7% (inactive),
CCN(CC)CCn1ncc2c(N)ncnc21,4.3% [at 11.4 µM] (inactive),
COC(=O)C[C@](O)(CCCC(C)(C)O)C(=O)O[C@@H]1C(OC)=C[C@]23CCCN2CCc2cc4c(cc2[C@H]13)OCO4,-0.399% (inactive),
C[C@](N)(CCP(=O)(O)O)C(=O)O,8.58% (inactive),
OC(Cn1c2ccccc2c2ccccc21)C[n+]1ccccc1 (stereo unspecified),,0.0126 µM (active)
NC(N)=NCCC[C@H](N)C(=O)O,8.61% (inactive),
O=C(c1ccccc1)[C@H]1[C@H](c2ccccc2[N+](=O)[O-])N1C1CCCCC1 (stereo partly specified),-1.09% [at 11.4 µM] (inactive),
C[C@@H]1O[C@H]1P(=O)(O)O,19.4% (inactive),
c1cc(N2CCCC3(CCNCC3)C2)ccn1,,10 µM (active)
C[C@@H]1Cc2cc3c(cc2C(c2ccc(N)cc2)=NN1)OCO3,,31.6 µM (active)
N=C1c2ccccc2CN1NC(=O)c1ccc(F)cc1,,1.26 µM (active)
c1ccc(CN2CCN(Cc3ccc4c(c3)OCCO4)CC2)cc1,,12.6 µM (active)
Cc1cc(C)cc(NC(=S)NC2CC3CCC(C2)N3Cc2ccco2)c1 (stereo unspecified),,17.8 µM (active)
Cc1cc[c]([Sb]2[O][C@H]([C@H](O)[C@H](O)C(=O)O)[C@@H](CO)[O]2)cc1,10.9% [at 11.4 µM] (inactive),
N[C@H](CP(=O)(O)O)C(=O)O,-6.71% (inactive),
C=C1[C@@H](O)C2C=CC[C@H](C)C(=O)[C@@](C)(O)C=C[C@@H](OC(C)=O)[C@@]23C(=O)N[C@H](Cc2ccccc2)[C@@H]3[C@@H]1C (stereo partly specified),1.19% (inactive),

Compound,"activity, negative = inhibition",AC50
Cc1ccc(C(=O)C2C(=O)c3ccccc3C2=O)cc1,3% (inactive),
C[N+](C)(C)CCCCCCCCCC[N+](C)(C)C,2.5% (inactive),
C[C@@H](C(=O)OC1C[C@H]2CC[C@@H](C1)N2C)c1ccc(Br)cc1 (stereo partly specified),,3.98 µM (active)
CCOP(=O)(OCC)C(NC(=O)C(Cl)Cl)C(Cl)(Cl)Cl (stereo unspecified),-4.39% (inactive),
NC[C@H](O)c1cc(O)c(O)cc1F,-1.75% (inactive),
C[C@H](Br)C(=O)N[C@H](CO)C(=O)O,5.11% [at 11.4 µM] (inactive),
NCCCC[C@H](N[C@@H](CCc1ccccc1)C(=O)O)C(=O)N1CCC[C@H]1C(=O)O,10.4% [at 25.6 µM] (inactive),
CN(C)CS/C(N)=N/[C@H](O)C(Cl)(Cl)Cl,-6.69% [at 11.4 µM] (inactive),
O=C(O)CCCc1ccc(N(CCCl)CCCl)cc1,1.05% [at 25.6 µM] (inactive),
O=[N+]([O-])c1cc(O)c(O)c([N+](=O)[O-])c1,,inactive
CN1Cc2c(ccc3c2OCO3)[C@@H]2[C@@H](O)Cc3cc4c(cc3[C@@H]21)OCO4,,0.2 µM (active)
CC(C)Oc1cc(-n2c(=S)[nH]c3ccccc3c2=O)c(Cl)cc1Cl,,inactive
NC(=O)CN1C[C@@H](O)CC1=O,1.68% (inactive),
CC[N+](C)(C)c1cccc(O)c1,,inactive
O=C1NC(=O)N(CCNc2ncc(C(F)(F)F)cc2Cl)C(=O)C1/C=N/OCc1c(F)cccc1Cl (stereo unspecified),-4.63% (inactive),
CC(C)[C@@H]1CN[C@H](C(=O)O)[C@@H]1CC(=O)O,3.37% (inactive),
CCc1ccc(CCN2CCCCC2)nc1,,1.58 µM (active)
CN(C)CCN(C)CCc1ccc(Cl)c(Cl)c1,-0.0606% (inactive),
C[C@@H]1O[C@@H](O[C@H]2C[C@@H](O)[C@]3(CO)[C@@H]4[C@@H](O)C[C@]5(C)[C@H](C6=CC(=O)OC6)CC[C@@]5(O)[C@H]4CC[C@@]3(O)C2)[C@H](O)[C@H](O)[C@@H]1O,-5.79% (inactive),
O=C1CS[C@@H](c2ccccc2Cl)c2cc(Cl)ccc2N1,-15.3% (inactive),
Cc1ccccc1OCCN=Cc1c(O)n(C)c(=O)n(C)c1=O,-8.35% (inactive),
Nc1ncnc2c1ncn2[C@@H]1O[C@@H](COP(=O)(O)CP(=O)(O)OP(=O)(O)O)[C@H](O)[C@@H]1O,-5.92% (inactive),
Cc1ccccc1-n1c(O)c(C=Nc2ccc(N(C)C)cc2)c(=O)[nH]c1=O,-6.05% (inactive),

Compound,"activity, negative = inhibition",AC50
O=c1c(O)c(-c2cc(O)c(O)c(O)c2)oc2cc(O)cc(O)c12,-10.3% [at 25.6 µM] (inactive),
CC1=CC(=O)C2=C(C)C[C@@H](O)[C@@H]3[C@@H](OC(=O)[C@H]3C)[C@H]12,3.85% [at 25.6 µM] (inactive),
COc1cccc(-c2nc(CS(=O)CC(=O)N3CCC4(CC3)OCCO4)c(C)o2)c1 (stereo unspecified),0.248% (inactive),
COCCCn1c(N)c(C(=O)Nc2sc3c(c2C(=O)OC)CCCC3)c2nc3ccccc3nc21,6.62% (inactive),
CN(C)[C@H]1C(=O)C(C(N)=O)=C(O)[C@]2(O)C(=O)C3=C(O)c4c(O)cccc4[C@@](C)(O)[C@H]3C[C@@H]12,13.9% [at 25.6 µM] (inactive),
CC(=O)[C@@H]1CC[C@H]2[C@H]3CC[C@H]4C[C@@H](O)CC[C@]4(C)[C@@H]3CC[C@]12C,-4.86% (inactive),
CC(=O)O[C@H]1C[C@@H](O[C@@H]2[C@H](C)O[C@H](O[C@@H]3[C@H](C)O[C@H](O[C@@H]4CC[C@@]5(C)[C@@H](CC[C@]6(C)[C@]5(C)C[C@H](O)[C@]5(C)[C@@H](C7=CC(=O)OC7)CC[C@@]56O)C4)C[C@@H]3O)C[C@@H]2O)O[C@@H](C)[C@H]1O[C@H]1O[C@@H](CO)[C@@H](O)[C@@H](O)[C@@H]1O,2.58% [at 25.6 µM] (inactive),
C=C[C@]12CN(C)[C@H]3C1[C@@]1(C(=O)Nc4ccccc41)[C@H]1C[C@H]2[C@H]3CO1,-2.6% [at 25.6 µM] (inactive),
C[C@]1(C(=O)O)[C@@H]2CC[C@@H](O2)[C@@]1(C)C(=O)O,-0.463% (inactive),
C=Cn1ccnc1P(=S)(c1nccn1C=C)C1CCCCC1,15.2% (inactive),
C=C1C/C(=C\C)C(=O)O[C@@H]2CCN3CC=C(COC(=O)[C@@]1(C)O)[C@H]23,,inactive
CCOC(=O)c1ncn2c1CN(C)C(=O)c1cc(F)ccc1-2,-7.93% (inactive),
C[C@H](c1ccccc1)N1CCN([C@@H](C)c2ccccc2)CC1,,0.0631 µM (active)
COc1ccc(C[C@H]2NC[C@H](O)[C@@H]2OC(C)=O)cc1,,7.94 µM (active)
CS(=O)(=O)N1CCCC(C(=O)N2CCC3(CC2)OCCO3)C1 (stereo unspecified),8.4% (inactive),
CCCCC/C=C\C/C=C\C/C=C\C/C=C\CCCC(=O)NCC(=O)O,3.86% (inactive),
N[C@@H](CP(=O)(O)O)C(=O)O,-1.79% [at 11.4 µM] (inactive),
CCOC(C(=O)OCCCN(CC)CC)(c1ccccc1)c1ccccc1,,2 µM (active)
COc1ccc(C2SCC(=O)Nc3c2c(C)nn3C2CCOC(C)(C)C2)cc1 (stereo unspecified),6.24% (inactive),
COc1cc(CCN)ccc1O,-0.172% (inactive),
C[C@H](Br)C(=O)c1ccc2cc(Br)c3ccccc3c2c1,8.29% [at 11.4 µM] (inactive),
COc1ccc2c(c1)CCC1[C@@H]2CCC2(C)[C@@H](NCCCCCCN3C(=O)C=CC3=O)CC[C@@H]12 (stereo partly specified),,10 µM (active)
